The source of these data is PubChem BioAssay.

Molecules are shown by their SMILES. Results filed as inconclusive are left out. The source made the active and inactive calls.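 How the source made its calls, unless noted: active means inhibition over a set limit, the all-compound mean plus 3 SD, in both replicate runs; inconclusive means over that limit in just one replicate run; inactive means at or under that limit in both runs.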

Assay [1] is described as follows: Her2 expression decrease, cell viability multiplex – SKBR3 breast tumor cells, AlphaScreen, ATP viability, primary screen (AID 461;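 active means Her2 level under about 52% in both replicate screens, with viability over 70% of control, limit read from the data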;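 on Her2 level: lower value means less Her2 protein in the cells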;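 on viability: percent of carrier control wells set as 100% viability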). Particulars: SKBR3 Her2 protein level, 18-24 h, measured here: SKBR3 viability, ATP luminescence, at 10 µM. (In general: Alpha assays give light when donor and acceptor beads are brought close together.)
In assay [2] the target is Receptor tyrosine-protein kinase erbB-2 (Homo sapiens) (UniProt P04626). The assay is described as above. Particulars: 18-24 h, at 10 µM, stronger effect = lower value.
The nature of assay [3]: reduced viability of SK-BR-3 breast cancer cells – cell-based, 24 h, human, pilot screen (AID 572;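 active means viability at or below 10% of carrier control in both of two separate runs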;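 further: compound exposure lasted between 18 and 24 h rather than exactly 24 h; 100% = carrier-treated control wells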). The settings on record: SK-BR-3 viability, CellTiter-Glo luminescence, at 10 µM, stronger effect = lower value. In general terms: ATP-based viability assays read luminescence as a measure of living cells.
Assay [4] in a line: HUVEC growth inhibition – cell-based, human, primary screen (AID 575;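 active means viability at or below 30% in both replicate assays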;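 further: 100% = median of untreated cell wells with 0.1% DMSO on each plate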). The settings on record: HUVEC proliferation, CellTiter-Glo luminescence, 72 h; at 10 µM; stronger effect = lower value.
Assay [5] in a line: H69AR cell proliferation blockers – human, duplicate replicates, primary screen (AID 580;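 active means viability at or under a set limit in both replicates, limit being median viability minus 3 SD, cut at about 48% in these data, passing the limit was not always enough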;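 further: 100% = mean luminescence of untreated wells and 0% = no signal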). Particulars: H69AR lung tumor cells viability, ATP luminescence, 72 h; at 10 µM; stronger effect = lower value.
Assay [6] in a line: MRP1 drug-resistance reversers in H69AR cells – cell-based, doxorubicin co-treatment, pilot screen (AID 601;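 active means viability loss from added drug above about 55%, and viability with drug at most 40%, in both replicates, limit read from the data, passing the limit was not always enough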). The settings on record: CellTiter-Glo, 72 h, at 10 µM; for differential viability (reversal): stronger effect = higher value.
Assay [7] can be described thus: yeast transport mutant growth inhibition pilot in 384-well plates, post-Golgi transport modulator project (AID 636; in the data active means inhibition above about 31%). Particulars: absorbance 615 nm, about 18 h, stronger effect = higher value.
Assay [8] can be described thus: growth suppression of yeast trafficking mutant, preliminary HTS, modulators of trafficking downstream of Golgi apparatus project, 1536-format plate, OD 615 nm (AID 637; in the data active means inhibition above about 30%). The settings on record: yeast transport mutant growth, absorbance 615 nm, 18 h; stronger effect = higher value.
Assay [9] is described as follows: S. cerevisiae growth inhibition in permissive medium (OD615), pilot counter-assay for S. cerevisiae lifespan shortening project, permissive growth control (AID 705;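 active means growth inhibition above 25% in both replicates, a cutoff set 3 SD above the mean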). The settings on record: OD615, 24 h, at 10 µM, stronger effect = higher value.
A short description of assay [10]: S. cerevisiae growth inhibition in restrictive medium, OD615, pilot screen, restrictive growth control, yeast lifespan reduction project (AID 706;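 active means growth inhibition above a set limit, 3 SD over mean compound inhibition, in both replicates, cut at about 43% in these data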;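 further: modified DeaD lifespan yeast strain shifted to restrictive glucose medium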). Particulars: OD615, 48 h, at 10 µM, stronger effect = higher value.
Assay [11] in a line: doxorubicin toxicity protection in MRP-1 cells – H69AR cells, CellTiter-Glo, duplicate, MRP-1 activator project, pilot screen (AID 807;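 active means viability increase at or above a cutoff of the median across tested compounds plus 3 SD, cut at about 8.5% in these data, passing the limit was not always enough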;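 further: compound pretreatment 18-22 h then 72 h combined with doxorubicin; 0% = doxorubicin alone and 100% = vehicle without doxorubicin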). Particulars: H69AR viability with doxorubicin, CellTiter-Glo luminescence; at 10 µM; stronger effect = higher value.
A short description of assay [12]: viability of HCT116 without oncogenic beta-catenin – human colon tumor cells, pilot screen (AID 823;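 active means cell viability at or below a set limit in both duplicate runs, the limit being the all-compound median minus 4 SD, cut at about 23% in these data, passing the limit was not always enough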;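 further: 0% = wells killed by 20 µM Hyamine and 100% = untreated DMSO cell wells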). The settings on record: HCT116 beta-catenin knockout viability, CellTiter-Glo, 60 h; at 10 µM; stronger effect = lower value.
The nature of assay [13]: viability of PTEN-null HCT116 cells – cell-based, HCT116 clonal line, CellTiter-Glo, pilot screen (AID 824;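 active means viability at or below 27.92% in each of two runs, the all-compound median minus 4 SD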;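 further: 0% = 20 µM Hyamine control and 100% = vehicle cell control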). Particulars: HCT116 PTEN-deleted viability, 60 h, at 10 µM, stronger effect = lower value.
Assay [14] in a line: RAM pathway blockade in budding yeast – dse1pr::URA3 reporter, 5-FOA selection, pilot screen (AID 869).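 Further: 0% = DMSO wells with no growth and 100% = 10 µM 1-NA-PP1 with full growth; RAM network block rescues cells from 5-FOA so hits raise OD615 growth.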 The settings on record: S. cerevisiae dse1pr::URA3 5-FOA growth, OD615, 2 d; at 10 µM; stronger effect = higher value; strain carries analog-sensitive mutant Cbk1 kinase.
The nature of assay [15]: RAM signaling pathway blockade in yeast – S. cerevisiae, Pdr1DBD-CYC8 efflux-inhibited sensitized strain, primary screen (AID 1298;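 active means RAM network inhibition above 8.4% in each of two replicates, 3 SD over the compound average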;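 further: 0% = DMSO untreated cells without growth and 100% = 10 µM 1-NA-PP1 full growth; higher means more yeast growth rescued from 5-FOA killing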). Particulars: S. cerevisiae cbk1-as DSE1-URA3 strain, 5-FOA growth OD615, 2 d; at 50 µM; stronger effect = higher value.
Setting [16] is: H69AR cells + 2 uM doxorubicin, measured here: viability with 2 uM doxorubicin, stronger effect = lower value.
Setting [17] is: H69AR cells, compound alone cytotoxicity.

Chain of Receptor tyrosine-protein kinase erbB-2 (Homo sapiens) (P04626 whole entry, looked up): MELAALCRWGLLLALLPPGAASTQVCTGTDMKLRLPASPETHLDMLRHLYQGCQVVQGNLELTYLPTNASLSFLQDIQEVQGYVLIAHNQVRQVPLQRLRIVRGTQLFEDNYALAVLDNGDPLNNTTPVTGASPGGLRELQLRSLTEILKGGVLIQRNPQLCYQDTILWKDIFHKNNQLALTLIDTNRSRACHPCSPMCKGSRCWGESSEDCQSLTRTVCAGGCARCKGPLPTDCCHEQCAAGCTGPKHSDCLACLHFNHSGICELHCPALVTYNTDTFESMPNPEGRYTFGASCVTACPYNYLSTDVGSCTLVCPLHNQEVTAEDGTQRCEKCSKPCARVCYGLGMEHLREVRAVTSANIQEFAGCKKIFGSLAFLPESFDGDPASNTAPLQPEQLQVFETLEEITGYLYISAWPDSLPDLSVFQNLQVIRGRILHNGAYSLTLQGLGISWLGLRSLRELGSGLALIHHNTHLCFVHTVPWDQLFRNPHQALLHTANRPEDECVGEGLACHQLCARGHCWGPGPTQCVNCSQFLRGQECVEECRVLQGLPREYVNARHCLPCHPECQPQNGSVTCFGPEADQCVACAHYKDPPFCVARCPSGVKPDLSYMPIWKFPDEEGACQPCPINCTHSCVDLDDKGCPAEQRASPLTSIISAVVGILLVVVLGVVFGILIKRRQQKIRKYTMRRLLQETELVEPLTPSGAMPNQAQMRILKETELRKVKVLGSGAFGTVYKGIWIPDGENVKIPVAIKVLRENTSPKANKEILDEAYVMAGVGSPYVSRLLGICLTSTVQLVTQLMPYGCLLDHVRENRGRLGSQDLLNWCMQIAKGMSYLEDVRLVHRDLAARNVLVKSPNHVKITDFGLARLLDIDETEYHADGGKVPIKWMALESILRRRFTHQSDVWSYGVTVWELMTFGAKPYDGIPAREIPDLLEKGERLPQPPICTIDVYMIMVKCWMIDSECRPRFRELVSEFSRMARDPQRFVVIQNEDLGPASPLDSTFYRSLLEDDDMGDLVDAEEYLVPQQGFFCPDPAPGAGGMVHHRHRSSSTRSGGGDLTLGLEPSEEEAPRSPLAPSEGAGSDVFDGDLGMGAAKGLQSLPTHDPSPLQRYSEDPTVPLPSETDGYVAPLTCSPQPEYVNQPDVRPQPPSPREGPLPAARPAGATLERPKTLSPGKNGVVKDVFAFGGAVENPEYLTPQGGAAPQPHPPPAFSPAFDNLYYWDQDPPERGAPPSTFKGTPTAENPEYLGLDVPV

Turning to `O=C(COc1ccc2ccccc2c1)N1CCCC1`, the viability (usually a read-out of living cells in per cent, often relative to untreated cells) is 101% in [1]; 101% (inactive) in assay [3]; 85.3% (inactive) in [4]; 90% (inactive) in [5]; 81.4% in [6] (setting [16]); 90% in [6] (setting [17]). The viability in assay [12] is 96.2% (inactive); in [13], 101% (inactive). In assay [2], the Her2 level is 88.5% (inactive). Also, in assay [6] (H69AR cells + 2 uM doxorubicin), the differential viability (reversal) was 8.64% (inactive). Besides, the results for the inhibition in assay [7], in [8] and in assay [14] were 0.38% (inactive), -6% (inactive) and 0.745% (inactive), respectively. Besides, the growth inhibition in assay [9] and in [10] was -2.41% (inactive) throughout. Further, in [11], the viability increase was -0.13% (inactive). The RAM network inhibition in assay [15] was 6.48% (inactive).
Regarding `Brc1ccccc1-c1nc(-c2ccccc2)no1`, the viability in [1] was 88%; in assay [3] it was 88% (inactive); in assay [4], 89.1% (inactive); in assay [5] it was 74.3% (inactive); in [6] (setting [16]), 83.3%; in assay [6] (setting [17]), 74.3%. The results for the viability in [12] and in [13] were 72% (inactive) and 70.6% (inactive), respectively. The Her2 level in assay [2] is 84.5% (inactive). Also, the differential viability (reversal) in assay [6] (H69AR cells + 2 uM doxorubicin) is -8.99% (inactive). For the same compound, the inhibition (usually the relative decrease from the control value, in per cent) in assay [7] is -2.6% (inactive); in assay [8], -8% (inactive); in assay [14], 0.565% (inactive). The growth inhibition is -7.54% (inactive) in [9] and 8.43% (inactive) in [10]. In addition, in assay [11], the viability increase was -5.68% (inactive). In addition, in assay [15], the RAM network inhibition was 3.53% (inactive).
As to `CCCCCn1c(=O)[nH]c2cc(C(=O)NCCCN3CCCCC3)ccc2c1=O`, the viability is 76% in assay [1]; 76% (inactive) in assay [3]; 86.5% (inactive) in [4]; 88.7% (inactive) in [5]; 82% in assay [6] (setting [16]); 88.7% in [6] (setting [17]). Moreover, the viability in assay [12] was 75.1% (inactive); in assay [13] it was 77.5% (inactive). The Her2 level in [2] is 74.5% (inactive). In addition, the differential viability (reversal) in assay [6] (H69AR cells + 2 uM doxorubicin) is 6.66% (inactive). The values for the inhibition in [7], in [8] and in [14] were -6.76% (inactive), 5.33% (inactive) and -0.475% (inactive), respectively. Further, the growth inhibition in [9] is -6.6% (inactive); in assay [10], 6.35% (inactive). Moreover, in assay [11], the viability increase is -2.74% (inactive). Besides, the RAM network inhibition in [15] was 0.41% (inactive).
As for `CC(=O)C1=C(C)Nc2ncnn2C1c1cccc(OCc2ccccc2)c1` (stereo not drawn), the viability in assay [1] was 102%; in [3], 102% (inactive); in [4], 115% (inactive); in assay [5] it was 88.6% (inactive); in [6] (setting [16]) it was 94.2%; in assay [6] (setting [17]), 88.6%. Further, the figures for the viability in [12] and in assay [13] were 92.4% (inactive) and 93.5% (inactive), respectively. Besides, in assay [2], the Her2 level is 104% (inactive). The differential viability (reversal) in assay [6] (H69AR cells + 2 uM doxorubicin) is -5.64% (inactive). Also, the figures for the inhibition in [7], in [8] and in assay [14] were -4% (inactive), 1.5% (inactive) and 1.94% (inactive), respectively. In addition, the growth inhibition in [9] was -3.25% (inactive); in [10], -0.16% (inactive). In addition, in [11], the viability increase is -0.76% (inactive). For the same compound, in assay [15], the RAM network inhibition is 4.69% (inactive).
Turning to `O=C(C1CCC(CNc2c(N3CCCCC3)c(=O)c2=O)CC1)N1CCc2ccccc2C1` (stereo not drawn), the viability was 95% in assay [1]; 95% (inactive) in assay [3]; 107% (inactive) in assay [4]; 91.8% (inactive) in assay [5]; 82.3% in [6] (setting [16]); 91.8% in assay [6] (setting [17]). Also, the viability is 87.5% (inactive) in assay [12] and 83.2% (inactive) in assay [13]. Also, the Her2 level in assay [2] was 93.5% (inactive). Besides, the differential viability (reversal) in [6] (H69AR cells + 2 uM doxorubicin) is 9.49% (inactive). Besides, the figures for the inhibition in assay [7], in assay [8] and in assay [14] were -0.53% (inactive), 0% (inactive) and -0.07% (inactive), respectively. Moreover, the growth inhibition in assay [9] was -4.97% (inactive); in assay [10] it was -4.18% (inactive). Moreover, the viability increase in assay [11] is -3.33% (inactive). The RAM network inhibition in assay [15] was 2.9% (inactive).
Consider `COc1ccc(OC)c(S(=O)(=O)N2CCN(c3c(C)cccc3C)CC2)c1`, for which the viability in [1] is 100%; in assay [3] it was 100% (inactive); in [4] it was 79.5% (inactive); in [5], 86.9% (inactive); in assay [6] (setting [16]), 83.4%; in [6] (setting [17]), 86.9%. Also, the viability in [12] is 68% (inactive); in assay [13], 82.5% (inactive). Also, the Her2 level in assay [2] was 86% (inactive). Moreover, the differential viability (reversal) in assay [6] (H69AR cells + 2 uM doxorubicin) is 3.56% (inactive). The inhibition in assay [7] is -8.53% (inactive); in [8], 2.33% (inactive); in assay [14] it was 1.79% (inactive). The growth inhibition was 0.405% (inactive) in assay [9] and 6.42% (inactive) in assay [10]. Also, in [11], the viability increase was -2.38% (inactive). Further, in assay [15], the RAM network inhibition was 6.46% (inactive).
As to `CCOC(=O)N1CCN(C(=O)c2ccc(CS(=O)(=O)c3ccc(OC)cc3)o2)CC1`, the viability was 88% in assay [1]; 88% (inactive) in assay [3]; 104% (inactive) in assay [4]; 89.2% (inactive) in assay [5]; 99.2% in assay [6] (setting [16]); 89.2% in [6] (setting [17]). Also, the viability is 104% (inactive) in assay [12] and 97.4% (inactive) in assay [13]. The Her2 level in assay [2] was 88% (inactive). In addition, the differential viability (reversal) in [6] (H69AR cells + 2 uM doxorubicin) is -9.97% (inactive). In addition, the inhibition is -4.67% (inactive) in assay [7], 0% (inactive) in assay [8] and -0.045% (inactive) in assay [14]. Besides, the growth inhibition in assay [9] is -12.3% (inactive); in [10], -27.2% (inactive). In addition, in assay [11], the viability increase was -1.05% (inactive). The RAM network inhibition in assay [15] is 4.85% (inactive).
`CC(C)(C)SCCNC(=O)COc1ccccc1`: the viability in assay [1] is 112%; in [3], 112% (inactive); in [4], 88.4% (inactive); in assay [5], 96.8% (inactive); in assay [6] (setting [16]) it was 85%; in assay [6] (setting [17]), 96.8%. For the same compound, the figures for the viability in assay [12] and in assay [13] were 95.7% (inactive) and 96.6% (inactive), respectively. The Her2 level in assay [2] was 88.5% (inactive). Moreover, the differential viability (reversal) in [6] (H69AR cells + 2 uM doxorubicin) is 11.8% (inactive). Besides, the inhibition was -6.22% (inactive) in [7], 4% (inactive) in assay [8] and 1.81% (inactive) in [14]. The values for the growth inhibition in [9] and in [10] were -2.07% (inactive) and 4.92% (inactive), respectively. The viability increase in assay [11] was 0.03% (inactive). Moreover, the RAM network inhibition in assay [15] was 2.63% (inactive).
Take `CCC(C)(NC(=O)c1ccc(=O)[nH]c1)C(=O)NC1CCCC1` (stereo not drawn): the viability in assay [1] is 102%; in assay [3], 102% (inactive); in assay [4] it was 107% (inactive); in [5], 94.1% (inactive); in [6] (setting [16]), 81.8%; in assay [6] (setting [17]) it was 94.1%. For the same compound, the viability in assay [12] was 105% (inactive); in assay [13] it was 97.9% (inactive). In addition, in assay [2], the Her2 level is 96.5% (inactive). In addition, the differential viability (reversal) in assay [6] (H69AR cells + 2 uM doxorubicin) was 12.3% (inactive). Further, the inhibition in assay [7] was -5.2% (inactive); in assay [8] it was -0.67% (inactive); in assay [14], 1.92% (inactive). Further, the growth inhibition in [9] was -11.7% (inactive); in assay [10], -35% (inactive). Moreover, the viability increase in assay [11] is 0.76% (inactive). Besides, the RAM network inhibition in assay [15] was 2.77% (inactive).
